PubChem BioAssay (NCI)
About 83,000 compounds went through this panel and 20% of them were active in at least one assay; those are over-represented in the sample as a whole.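 Percent growth is the endpoint: 0 to 100 indicates growth inhibition (40 means 60% inhibition), 0 means no net growth, and negative values indicate cell death.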 Unmarked numbers belong to inactive results. Active and inactive are the calls of the source. Rule for the calls: active = growth percent below 10; inactive = the rest.

How the values were obtained:
Experiment in all cases: NCI-60 one-dose screen, 48 h (100 = growth as untreated, 0 = no growth, -100 = all killed)
Settings in all cases: 10 µM unless noted
RPMI-8226 leukemia = test system: RPMI-8226 leukemia
OVCAR-8 ovarian = test system: OVCAR-8 ovarian
OVCAR-5 ovarian = test system: OVCAR-5 ovarian
OVCAR-4 ovarian = test system: OVCAR-4 ovarian
SK-OV-3 ovarian = test system: SK-OV-3 ovarian
IGROV1 ovarian = test system: IGROV1 ovarian
OVCAR-3 ovarian = test system: OVCAR-3 ovarian
HS 578T breast = test system: HS 578T breast
NCI/ADR-RES ovarian = test system: NCI/ADR-RES ovarian
T-47D breast = test system: T-47D breast

| Compound | growth (RPMI-8226 leukemia) | growth (OVCAR-8 ovarian) | growth (OVCAR-5 ovarian) | growth (OVCAR-4 ovarian) | growth (SK-OV-3 ovarian) [%] | growth (IGROV1 ovarian) | growth (OVCAR-3 ovarian) | growth (HS 578T breast) | growth (NCI/ADR-RES ovarian) | growth (T-47D breast) |
| --- | --- | --- | --- | --- | --- | --- | --- | --- | --- | --- |
| COc1c(O)cc2oc3cc(O[C@@H]4OC(C)[C@@H](O)[C@H](O)C4O)c(CC=C(C)C)c(O)c3c(=O)c2c1CC=C(C)C (stereo not given in full) | 73.2% | 99.3% | 119% | 102% | 113 | 83.9% | 94.7% | 98.4% | 102% | 86.6% |
| COc1ccc(-c2nc(C#N)c(NCC(c3ccc(Cl)cc3)N3CCCCC3)o2)cc1 (stereo not given) | 85.6% | 101% | 96% | 87.5% | 109 | 85.8% | 95.1% | 97.3% | 87.1% | 94.8% |
| C=C1C(=O)O[C@H]2[C@H]1CC/C(COC(=O)CCC(=O)OC/C1=C/CC[C@@]3(C)O[C@H]3[C@H]3OC(=O)C(=C)[C@@H]3CC1)=C\CC[C@@]1(C)O[C@@H]21 | -0.781% (active) | 32.8% | 94.6% | 47.3% | 84.9 | 11.5% | -11% (active) | 79.6% | 89.8% | 19.7% |
| COc1cc(C2=NN(C(C)=O)C(c3cccc(Nc4ccnc5cc(C(F)(F)F)ccc45)c3)C2)cc(OC)c1OC (stereo not given) | 20.8% | 56.1% | 82.7% | 52% | 69.3 | 62.4% | 61.2% | 76.6% | 53% | 40.2% |
| COC(=O)[C@]1(C)CCC[C@]2(C)[C@H]3C[C@H]4C(C(C)C)=C[C@]3(CC[C@H]21)[C@@H]1C(=O)N(CCC#N)C(=O)[C@@H]14 | 62% | 85.5% | 116% | 71.7% | 98.8 | 86.2% | 88.9% | 89.4% | 84.4% | 69.9% |
| CCOC(=O)NCCc1nc2c([nH]1)c(=O)n(C)c(=O)n2C | 106% | 107% | 90.3% | 107% | 122 | 97.1% | 113% | 104% | 99.8% | 102% |
| CC(C)(C)c1nn(-c2ccccc2)c2c1COCN2Cc1ccc(Cl)cc1 | 10.9% | 107% | 90% | 77.2% | 92.6 | 117% | 104% | 86.2% | 94.8% | 73.6% |
| O=C1CCC23OC(c4ccccc4N12)C(O)C(O)C3O (stereo not given) | 103% | 99.3% | 110% | 105% | 117 | 98.2% | 96.3% | 105% | 101% | 110% |
| CN(C)c1ccc(-c2ccc3[nH]c(=O)nc(-c4ccc(F)cc4)c3c2)cn1 | 46.9% | 43.5% | 79.9% | 66.5% | 36.2 | 53.8% | 6.67% (active) | 28.5% | 51.7% | 36.6% |
| O=C1C(Cl)=C(NCCCN(CCCNC2=C(Cl)C(=O)c3ccccc3C2=O)C2=C(Cl)C(=O)c3ccccc3C2=O)C(=O)c2ccccc21 | 45.4% | 39.2% | 121% | 33.9% | 93.8 | 54.8% | -0.584% (active) | 67.6% | 76.1% | 51.8% |
| CCOCc1nc2ccccc2c(=O)[nH]1 | 102% | 103% | 106% | 113% | 108 | 96.6% | 109% | 93.8% | 103% | 105% |
| Cc1ccn2c3c(c(C(=O)O)c2c1)C(=O)c1ccccc1C3=O | 90.6% | 80.1% | 121% | 69.9% | 98.3 | 81.3% | 45.6% | 43.7% | 85.2% | 90.7% |
| COc1cc2c(cc1OC)C(Sc1ccc(Cl)cc1)c1c(nc(N)c(C#N)c1N)O2 (stereo not given) | -24.2% (active) | 1.28% (active) | 10.8% | -14.8% (active) | 56.1 | -25.5% (active) | -69.6% (active) | 30.8% | 1.5% (active) | -3.7% (active) |
| COc1ccccc1Nc1nnc(-c2ccc(Cl)cc2)o1 | 29.2% | 60.1% | 86.5% | 68.3% | 47.7 | 52.8% | 8.06% (active) | 64.5% | 20.8% | 32.4% |
| CCCCC1=c2c([nH]c3ccc(OC)cc23)=NC2C=CC=NC12 (stereo not given) | 56.8% | 101% | 106% | 80.3% | 113 | 69.9% | 114% | 92.3% | 96.6% | 38.8% |
| Sc1cccc2cccnc12 | 26.5% | 27.1% | 59.6% | 36.3% | 45.5 | 36.9% | 17.9% | 71.9% | 24.8% | 40.5% |
| COc1ccc(Cc2nc(C#N)c(N3CCN(c4ccc(F)cc4)CC3)o2)cc1 | 93.3% | 103% | 86.7% | 79.3% | 89.6 | 76.8% | 96.9% | 92.5% | 95.3% | 81.2% |
| Cc1nn(-c2ccc(-c3ccc(OC(F)(F)F)cc3)cc2)c2nc(-c3ccccc3)nc(N)c12 | 118% | 93% | 98.3% | 102% | 108 | 99.3% | 107% | 115% | 90.8% | 78.5% |
| C(=C\c1cn(-c2ccccc2)nc1-c1ccccc1)/c1nnc(-c2c[nH]c3ccccc23)o1 | 40.8% | 35.2% | 93.3% | 47.9% | 91.8 | 59.2% | 20.9% | 44.7% | 51.8% | 55.5% |
| O=C1C(Cl)=C(Nc2ccc3c(c2NC2=C(Cl)C(=O)c4ccccc4C2=O)C(=O)c2ccccc2C3=O)C(=O)c2ccccc21 | 28.1% | 22.3% | 3.29% (active) | -12% (active) | 90.3 | 6.05% (active) | -2.06% (active) | 42.2% | 7.89% (active) | 10.5% |
| CCCCCCC/C=C/[C@H]1O[C@]23C(=O)C[C@@]4(C[C@@H](OC5OC(CO)C(O)C(O)C5O)C[C@@H]4[C@H]2C=C1C)OC3=O (stereo not given in full) | -1.42% (active) | 14.5% | 27.7% | 29.6% | 71.9 | 15.9% | 9.92% (active) | 61.7% | -5.53% (active) | 25.2% |
| O=C1CCc2ccccc2N1 | 106% | 105% | 103% | 94.7% | 108 | 98.4% | 102% | 103% | 101% | 109% |
| O=C(CCCCCCCCC(=O)Nc1cccc(C2=NCCN2)c1)Nc1cccc(C2=NCCN2)c1 | 78.6% | 107% | 109% | 102% | 113 | 104% | 112% | 113% | 104% | 81% |
| Cc1ccc(-c2nc(C#N)c(S(=O)(=O)N(C)CCO)o2)cc1 | 27.7% | 67.4% | 92% | 105% | 102 | 60.5% | 42.3% | 99.3% | 96.7% | 67.3% |
| CC(/C=C/c1ccccc1)=N/NC(=O)c1ccncc1 | 99.9% | 101% | 114% | 105% | 105 | 103% | 109% | 99.6% | 107% | 99% |
| COc1cc2c(Nc3ccc(NC(=O)Nc4ccc(Cl)c(C(F)(F)F)c4)c(Cl)c3)ncnc2cc1OCCCN1CCN(C)CC1 | -39% (active) | 13% | 31% | -9.14% (active) | 20.4 | -2.58% (active) | 11% | -8.65% (active) | 93.3% | 22.2% |
